Screening data as filed in PubChem BioAssay.
A selection: hits, their analogues and other compounds. The true share with any hit is near 5.5%.
Six1-Eya2 blk – blocks human Six1 binding to Eya2. Q15475+O00167. activity change, % (no concentration beside the values). 360,000 tested, 0.56% active. AlphaScreen GST-Six1/His-Eya2 binding, biochemical; stronger effect = lower value; in the data active = activity change below about -65%; inconclusive = mostly about -30% to -63%; note: % is set by controls: 0 for no effect and ±100 for the full control effect
Target sequence (O00167 whole entry, looked up): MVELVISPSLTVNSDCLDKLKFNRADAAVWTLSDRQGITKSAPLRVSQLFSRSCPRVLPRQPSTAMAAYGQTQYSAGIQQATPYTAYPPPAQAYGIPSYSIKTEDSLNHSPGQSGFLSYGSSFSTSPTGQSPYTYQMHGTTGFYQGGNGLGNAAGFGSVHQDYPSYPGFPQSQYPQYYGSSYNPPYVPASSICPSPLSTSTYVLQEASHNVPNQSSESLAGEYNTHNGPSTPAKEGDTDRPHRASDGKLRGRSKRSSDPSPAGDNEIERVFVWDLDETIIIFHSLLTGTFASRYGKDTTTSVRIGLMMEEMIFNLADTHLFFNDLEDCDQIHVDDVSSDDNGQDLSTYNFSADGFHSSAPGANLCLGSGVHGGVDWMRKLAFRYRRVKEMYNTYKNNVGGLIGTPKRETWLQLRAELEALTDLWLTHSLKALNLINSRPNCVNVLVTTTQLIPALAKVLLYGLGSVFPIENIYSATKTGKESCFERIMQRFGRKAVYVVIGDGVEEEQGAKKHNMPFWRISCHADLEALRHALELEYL
Target sequence (Q15475 whole entry, looked up): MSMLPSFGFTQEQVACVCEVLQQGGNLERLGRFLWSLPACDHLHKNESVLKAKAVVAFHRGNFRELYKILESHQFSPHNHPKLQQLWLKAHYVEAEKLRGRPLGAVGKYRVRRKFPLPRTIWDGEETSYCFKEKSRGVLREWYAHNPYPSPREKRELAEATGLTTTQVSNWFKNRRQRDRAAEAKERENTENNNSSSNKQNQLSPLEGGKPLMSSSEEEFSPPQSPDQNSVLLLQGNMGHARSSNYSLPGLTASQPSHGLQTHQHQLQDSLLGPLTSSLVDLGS
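GST-Six1 + His-Eya2 (5X stock: 250/500 nM); Tris pH 8.0, 300 mM NaCl, 0.05% BSA, 0.02% Tween 20; GSH donor/Ni acceptor beads; 1 h 37 °C dark; AlphaScreen readout.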
CtBP-E1A inh – blocks the CtBP interaction with E1A | AlphaScreen GST-E1A/His-CtBP binding, 1536-well; stronger effect = lower value | 340,000 tested, 0.49% active | activity change, % (test concentration not listed) | AID 651724; in the data active = activity change below about -65%; inconclusive = mostly about -30% to -63%; note: % is set by controls: 0 for no effect and ±100 for the full control effect
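Protein mix (5X: 125 nM each GST-E1A, His-CtBP) was incubated with pinned compound 2 h at 37 deg C in dark, in 50 mM Tris pH 8.0 buffer with 300 mM NaCl. Glutathione donor and nickel acceptor beads followed; AlphaScreen signal read after 1 h.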
MBNL1 CUG block – MBNL1-poly(CUG) RNA binding inhibition; TR-FRET MBNL1-His/biotin-(CUG)12 binding, 665/545 ratio; Potency, µM (series often up to 57.5 µM), for the others: at the top dose activity change, negative = inhibition, actives largely listed as inhibitors; 280,000 tested, 0.036% active; AID 2675; active = well fitted inhibition curve with a large enough effect in the signal ratio, with a control signal flat, not every such curve was filed as active; inconclusive = small, poorly fitted or top-dose-only effect, or effect the other way, or a change in a side signal; inactive = no such curve, though single readings can be large or run the other way; the % refers to the signal ratio; note: potency is the fitted concentration of half-maximal effect; % is set by controls: 0 for no effect and ±100 for the full control effect
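TR-FRET between His-tagged MBNL1 and biotin-(CUG)12 RNA, detected with Tb anti-His antibody (0.055 ng/ul) and streptavidin-XL665 (5 nM), 60 min at room temperature. Compounds titrated 92 nM to 58 uM; 665/545 nm ratio normalized to buffer and complex controls.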
CBFb RUNX1 block – blocks binding between human CBF-beta and RUNX1 | Q01196+Q13951 | AlphaScreen CBFb-His/RUNX1-biotin binding, biochemical | Potency, µM (highest dose often 59.8 µM), inactives show top-dose activity, negative = inhibition, actives largely listed as inhibitors | AID 1477 | 230,000 tested, under 10 active; note: % of control where 0% means no effect
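CBFb-His/RUNX1-biotin, 30 nM each, preincubated 20 min RT; compound 15 min RT; Ni + streptavidin beads 50 ng each, 90 min RT; AlphaScreen read.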
RORg inh – inhibitors of mouse ROR gamma transcriptional activity | Drosophila S2 Gal4-RORgamma UAS-luciferase reporter, 20 h | Potency, µM (series often up to 53.6 µM), without a hit: top-dose activity change, negative = inhibition, most hits filed as inhibitors | 310,000 tested, 5.4% active | AID 2551; note: potency is the fitted concentration of half-maximal effect; % is set by controls: 0 for no effect and ±100 for the full control effect; nearly all actives have a fitted effect of over 60% in size
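Schneider cells (Drosophila), stable Gal4 DBD–ROR gamma + UAS-luc; 1 hr cmpd preincubation; Cu2+ induction 700 uM final; 20 hr ambient; luminescence.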
VP16 counter – inhibits Gal4-VP16 luciferase reporter, ROR gamma counter-screen | Drosophila S2 Gal4-VP16 UAS-luciferase, luminescence, 20 h | Potency, µM (top dose mostly 53.6 µM), without a hit: at the top dose activity, negative = inhibition, actives largely listed as inhibitors | 310,000 tested, 3.5% active | AID 2546;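 note: Gal4-VP16 expression switched on by copper sulfate through the metallothionein promoter; potency is the fitted concentration of half-maximal effect; % is set by controls: 0 for no effect and ±100 for the full control effect; nearly all actives have a fitted effect of over 50% in size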
* = called active by the depositor; ? = inconclusive; . = no result given; [ ] = remark or other dose. Unless noted, calls come from the whole dose curve; as a rule, active = well fitted curve in the direction sought with a large enough effect; inconclusive = small, poorly fitted or top-dose-only effect, or another doubt; inactive = no such curve, though single readings can be large; an effect the other way counts as inactive or inconclusive.

SMILES | Six1-Eya2 blk | CtBP-E1A inh | MBNL1 CUG block | CBFb RUNX1 block | RORg inh | VP16 counter
CC(OC(=O)C1=COCCO1)C(=O)c1ccc(C(C)(C)C)cc1 (configuration not stated) | 24.0 | 8.7 | . | . | . | .
CC(C)C1=CC2=CC[C@@H]3[C@](C)(CCC[C@@]3(C)C(=O)O)[C@H]2CC1 | . | . | . | . | -7.3%[10 µM] | -5.4%
CC1C(c2ccccc2)OCCN1C(=S)NC(=O)c1ccccc1 (configuration not stated) | -3.1 | 8.2 | . | . | . | .
Cc1nc2cc(NC(=O)Nc3cccc4ccccc34)ccc2n1C | 3.7 | 5.7 | 3.9% | 3.6% | -13.9% | -3.3%
CN(C(=O)COC(=O)c1nn(C)c(=O)c2ccccc12)c1c(N)n(Cc2ccccc2)c(=O)[nH]c1=O | 0.5 | 0.1 | . | . | . | .
Cn1c(NC(=O)c2cccc(Cn3cc(Cl)cn3)c2)nc2ccccc21 | -0.7 | 7.0 | -4.7% | 4.3% | 1.78µM* | 2.82µM*
CCC(Oc1ccccc1)C(=O)Nc1nc2ccccc2[nH]1 (configuration not stated) | 1.9 | -6.6 | 3.6% | 4.8% | 10µM* | ?
CN(Cc1ccccc1)C(=S)NC(=O)c1cccs1 | 1.2 | 9.7 | -2.9% | . | 0.316µM* | 0.251µM*
COc1ccc(-c2coc3cc(OC)ccc3c2=O)cc1 | 4.4 | 3.6 | . | . | . | .
CCOc1ccccc1NC(=S)N1CCN(c2nc(-c3cccc(OC)c3)cs2)CC1 | -25.0 | . | 9.9% | 2.1% | 3.98µM* | 7.94µM*
O=C(CNC(=O)c1ccncc1)N/N=C/c1cc(Br)ccc1O | ? | -66.4* | . | -3.7% | -6.6%[10 µM] | -5.6%
CN(C)S(=O)(=O)NCCNc1ccc(C(F)(F)F)cc1[N+](=O)[O-] | -9.3 | . | ? | -2.8% | ? | 7.3%
O=C(NC(=S)N1CCCCC1)c1cccs1 | 7.9 | -9.5 | -12.4% | 8.4% | 0.794µM* | 1.26µM*
Cc1[nH]n(-c2ccccc2)c(=O)c1/C=N/NC(=O)c1ccccc1F | -28.3 | ? | 6.3% | . | 0.501µM* | 1µM*
Cc1c(C(=O)N2CCc3ccccc3C2)sc2nc(-c3ccccc3)cn12 | -9.7 | -5.3 | -5.1% | -14.5% | 26.6%[0.365 µM] | .
CC(C)c1nnc(NC(=O)c2nc(S(=O)(=O)Cc3ccc(F)cc3)ncc2Cl)s1 | 18.3 | -2.6 | 14.5% | . | 11.2µM* | ?
C=CCN1C(=O)N/C(=C/c2ccc(C)o2)C1=O | -7.3 | . | . | 0.5% | 5.62µM* | 5.01µM*
CC(C)CC(=O)NC(=S)Nc1ccc(N2CCOCC2)cc1 | 1.2 | . | 11.1% | -1.1% | 28.2µM* | ?
O=C(c1ccc2c(=O)n(Cc3ccccc3Cl)c(=S)[nH]c2c1)N1CCOCC1 | -1.8 | 4.5 | -0.4% | . | ? | -21.0%
O=[N+]([O-])c1cc(S(=O)(=O)N2CCCCCC2)ccc1F | -11.6 | -2.4 | ? | 6.6% | 5.62µM* | 4.47µM*
Cc1ccccc1C(=O)O/N=C(\N)Cc1cccs1 | 14.7 | 9.1 | -0.7% | . | 7.94µM* | ?
Cn1cccc1CC(=O)N/N=C/c1cccc2ccccc12 | -9.5 | 16.0 | ? | -27.0% | 16.1% | -2.3%
Cc1[nH]nc2c1-c1nc3ccccc3nc1C(C)(C)C2 | -4.0 | -5.2 | 22.5% | 4.6% | 3.98µM* | 3.16µM*
COc1ccc(OC)c(-c2csc(NC(=O)COC(=O)C3(C)CC3(Cl)Cl)n2)c1 (configuration not stated) | -10.3 | -7.5 | . | . | . | .
CC(NC(=O)CCCCCCN1C(=O)c2ccccc2C1=O)c1ccc2c(c1)CCCC2 (configuration not stated) | -3.6 | 2.4 | 5.5% | -2.2% | ? | 10µM*
SMILES | Six1-Eya2 blk | CtBP-E1A inh | MBNL1 CUG block | CBFb RUNX1 block | RORg inh | VP16 counter
CCN1C(=O)C(CC(=O)Nc2ccccc2Cl)N(NC(=O)c2cccc(F)c2)C1=S (configuration not stated) | -5.2 | 7.7 | 10.2% | . | 11.2µM* | ?
c1ccc(-c2ccc(-c3cn4c(n3)CCC4)cc2)cc1 | -18.0 | -13.8 | 17.8% | -3.2% | ? | 11.2µM*
COc1ccc(N2CCN(CCCn3c(=S)[nH]c4ncccc4c3=O)CC2)cc1 | -0.4 | 1.1 | -16.7% | 2.6% | ? | -4.4%
COc1ccc(/C=C/c2ccncc2)cc1OC | -0.5 | 2.1 | ? | 9.5% | -20.0% | 3.0%
O=[N+]([O-])c1ccc(Cl)c(/C=N/NC(=S)Nc2ccccc2)c1 | -0.9 | -8.2 | 6.8% | -0.3% | 0.355µM* | 2.24µM*
CCCCCCCCCCCCC/C=C/[C@@H](O)C(CO)NC(C)=O (some centres not stated) | . | . | . | 4.6% | -12.6% | 1.2%
COc1ccc(C(=O)Oc2ccc(C(=S)N3CCOCC3)cc2)cc1 | ? | 3.0 | 1.2% | -1.4% | 22.1% | 1.2%
OC1CCCN(C(=S)Nc2ccc(SC(F)F)cc2)C1 (configuration not stated) | 2.8 | 5.5 | -6.2% | 1.0% | 11.7% | -0.8%
Cc1cc(C)n(C(=O)c2ccc(Cn3nc(C)c(Br)c3C)o2)n1 | 4.9 | 3.7 | -1.4% | -0.1% | -14.3% | 20.6%
O=[N+]([O-])c1cc(S(=O)(=O)NCCN2CCOCC2)ccc1Sc1nnnn1-c1ccccc1 | 2.0 | 22.6 | . | -15.6% | 11.2µM* | 20µM*
COc1ccc(SC[C@H](C)CN2CC[C@H](C(C)(C)C)CCC2=O)cc1 | 2.7 | 17.7 | . | . | . | .
COc1cccc(Cn2c(=O)c(C)nc3cnc(Oc4cccc(Cl)c4)nc32)c1 | . | . | . | . | -1.0% | 4.3%
O=C(Nc1ccc(F)cc1)c1cccnc1Oc1ccccc1 | 12.8 | 2.5 | 7.1% | . | 22.9% | 1.6%
O=C(CCNc1ccc(F)cc1)c1cccc([N+](=O)[O-])c1 | -25.5 | ? | ? | -20.4% | 12.6µM* | ?
COc1ccc(CN2C(=O)CN(S(C)(=O)=O)CC2(C)C(=O)NC(C)C)cc1OC (configuration not stated) | 9.6 | -8.1 | . | . | . | .
COc1cc(NC(=O)C2CCCN(S(=O)(=O)c3ccc4c(c3)CCCN4C(C)=O)C2)cc(OC)c1 (configuration not stated) | ? | -65.1* | 4.0% | . | -0.3% | -9.5%
Cn1c(=O)c2c(-c3ccccc3)n(-c3ccccc3Br)cc2n(C)c1=O | ? | 0.0 | . | . | . | .
Cc1onc(-c2ccccc2Cl)c1C(=O)Nc1nnc(-c2ccc(Br)cc2)s1 | -19.3 | -15.5 | 108.0% | 7.9% | 10µM* | 22.4µM*
O=C(COC(=O)C1CC1)Nc1ccc(Cl)cc1Cl | -0.2 | . | . | . | . | .
